# ELG1 genotox = genotoxicity induction in ELG1-luciferase HEK293T cells; Potency, µM (top dose mostly 46 µM), for inactives: at the top dose activity change, positive = activation, usual class: activators; HEK293T ELG1-luciferase reporter, luminescence, 16 h; actives 1.3% (n = 330,000); further: % of control where 0% means no effect; nearly all actives have a fitted effect of over 60% in size
#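 Genotoxicity was scored as increased ELG1-luciferase reporter signal, measured by ONE-Glo luminescence (30 min, room temperature). Compound or vehicle exposure of the HEK293T reporter cells lasted 16 hr at 37°C.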
# FLuc modulator = firefly luciferase modulation, counter-screen for miR-21 project; P08659; purified FLuc, Km substrates, luminescence inhibition; Potency, µM (titrated, usually from 57.5 µM), without a hit: top-dose activity change, negative = inhibition, most hits filed as inhibitors; actives 6.9% (n = 360,000); AID 588342;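 further: plate controls were vehicle for no effect and reference inhibitor for full effect; nearly all actives have a fitted effect of over 55% in size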
# Target sequence (P08659 whole entry, looked up): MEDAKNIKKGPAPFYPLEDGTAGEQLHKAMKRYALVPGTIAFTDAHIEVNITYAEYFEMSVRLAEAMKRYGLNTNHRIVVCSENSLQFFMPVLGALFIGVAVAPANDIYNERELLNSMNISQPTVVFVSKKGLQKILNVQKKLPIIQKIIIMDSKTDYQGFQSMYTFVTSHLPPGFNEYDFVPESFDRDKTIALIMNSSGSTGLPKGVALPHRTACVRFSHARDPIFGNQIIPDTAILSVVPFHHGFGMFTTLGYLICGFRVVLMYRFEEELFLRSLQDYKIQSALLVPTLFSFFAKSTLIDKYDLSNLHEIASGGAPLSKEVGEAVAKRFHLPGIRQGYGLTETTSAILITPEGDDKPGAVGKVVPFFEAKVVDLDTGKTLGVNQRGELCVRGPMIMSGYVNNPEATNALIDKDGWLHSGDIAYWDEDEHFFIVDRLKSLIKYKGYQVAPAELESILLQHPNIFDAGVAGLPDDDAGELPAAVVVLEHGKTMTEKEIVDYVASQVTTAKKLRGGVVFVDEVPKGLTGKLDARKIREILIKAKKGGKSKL
#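 Purified P. pyralis luciferase, 10 nM final, with Km-level 10 uM D-luciferin and 10 uM ATP in 50 mM Tris acetate pH 7.5, 10 mM Mg acetate, 0.01% Tween-20, 0.05% BSA; 6-point qHTS titration about 60 µM downward; luminescence read.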
# KinaseGlo FLuc = blocks Kinase-Glo luciferase, a counter-screen artifact; Q27757; Kinase-Glo luciferase, ATP luminescence, 8 min; Potency, µM (series often up to 38.3 µM), without a hit: top-dose activity change, negative = inhibition, usual class: inhibitors; actives 0.28% (n = 200,000); AID 1379; further: on the % scale 0 is the no-effect control and ±100 the full control effect; nearly all actives have a fitted effect of over 60% in size
#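 Compounds were added to a substrate mix at pH 7.2 (50 mM imidazole, 10 uM ATP, within the enzyme's linear range), followed by Kinase-Glo detection reagent; luminescence was measured after 8 minutes at ambient temperature.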
# SMN2 splice up = enhancers of SMN2 splice variant expression; HEK293 SMN2-luciferase splicing reporter, luminescence, 30-36 h; actives 2.8% (n = 210,000); AID 1458; Potency, µM (doses to about 46.1 µM), inactives show at the highest dose activity change, positive = activation, actives largely listed as activators; further: % of control where 0% means no effect; nearly all actives have a fitted effect of over 55% in size
#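 HEK293 cells carry an SMN2 minigene-luciferase reporter in which exon 7 inclusion puts luciferase in frame. Cells were seeded at 2000 cells/well, attached for 10-12 hours, then exposed to compounds for 30-36 hours at 37C before ONE-Glo luminescence.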
# NPC1 promoter act = activates the NPC1 promoter; actives 2.4% (n = 320,000); Potency, µM (titrated, usually from 9.22 µM), for the others: at the highest dose activation, most hits filed as activators; Huh7 NPC1 promoter luciferase reporter, 24 h; further: % of control where 0% means no effect; nearly all actives have a fitted effect of over 60% in size
#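 Quantitative HTS used a cell-based reporter: Huh7 cells stably bearing the NPC1 promoter upstream of luciferase were treated with compounds for 24 h, and promoter activation was read as luminescence.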
# Rab9 prom act = activators of Rab9 promoter | Huh7 Rab9 promoter-luciferase reporter, luminescence, 24 h | Potency, µM (highest dose often 9.22 µM), for inactives: at the highest dose activation, negative = inhibition, most hits filed as activators | actives 2.8% (n = 320,000); further: % of control where 0% means no effect; nearly all actives have a fitted effect of over 60% in size
#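 Promoter activation is measured as luciferase luminescence in Huh7 cells stably transfected with a Rab9 promoter–luciferase construct, following 24 h compound exposure at 37 °C and 10 min reagent incubation at ambient temperature.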
# An asterisk follows results filed as active; ? = inconclusive; . = no result shown; [ ] = another dose, or the depositor's remark. An excerpt weighted towards active compounds, which were near 7.5% of everything screened. The call rests on the fitted dose curve; in most records, active means well fitted curve in the direction sought with a large enough effect; inconclusive means small, poorly fitted or top-dose-only effect, or another doubt; inactive means no such curve, though single readings can be large; an effect the other way counts as inactive or inconclusive. Potency means the concentration at half of the fitted maximal effect.
SMILES,ELG1 genotox,FLuc modulator,KinaseGlo FLuc,SMN2 splice up,NPC1 promoter act,Rab9 prom act
Cc1csc(NC(=O)Cc2ccc(F)cc2)n1,?,?,.,.,?,3.5µM*
O=C(O)c1cccc(N2CCCC2=O)c1,3%,-18%,7%,-2%,0%,-1%
COc1ccc2c(Sc3ccccc3)c(C(=O)NCCc3ccc(Cl)cc3)[nH]c2c1,.,5.4µM*,.,.,.,.
CCc1ccc(Nc2nnc(SCC(=O)N(C)C3CCS(=O)(=O)C3)s2)cc1 (configuration not stated),?,0.43µM*,.,.,3.5µM*,?
COc1ccc(-c2nn3c(=O)cc(CN4CCN(C(=O)c5ccc(C(C)(C)C)cc5)CC4)nc3s2)cc1,.,-17%,.,.,.,.
COc1ccc(-n2ccnc(NCCc3ccc(S(N)(=O)=O)cc3)c2=O)cc1,.,-6%,.,.,.,.
CCC(=O)Nc1ccccc1C(=O)OCC(=O)Nc1ccc(S(N)(=O)=O)cc1,-3%,2%,2%,18%,0%,2%
COc1c(O)cc2oc(-c3ccc(O)cc3)cc(=O)c2c1O,9.2µM*,0.85µM*,.,.,?,?
Cc1ccc2[nH]c3c(NCCN4CCOCC4)ncnc3c2c1,29%,?,-5%,-32%,14%,7%
CCn1c(SCc2ccccc2)nnc1-c1nonc1NC(C)=O,.,-7%,.,.,.,.
COc1ccc(CN(C)S(=O)(=O)c2nnc(NC(=O)c3cccc(C)c3)s2)cc1OC,-2%,1%,.,.,0%,8%
COC(=O)c1cc(-c2ccccc2)sc1N,?,21µM*,-1%,-34%,25%,26%
CCn1cc(C(=O)Nc2cccc(Cl)c2)c2cc(OC)c(OC)cc2c1=O,.,3%,.,1%,.,.
O=C(CCCCCn1c(=O)c2sccc2n(CC(=O)Nc2ccccc2F)c1=O)NCc1ccc2c(c1)OCO2,.,-3%,.,-4%,.,.
COc1ccc2nc(-c3ccccc3)cc(OC)c2c1,?,12µM*,-4%,?,18%,20%
CC(C)c1ccc(OCC(=O)Nc2ccc(S(=O)(=O)Nc3ncccn3)cc2)cc1,.,9.5µM*,.,3%,.,.
Cc1ccc2occ(CC(=O)Nc3c(C)cccc3C)c2c1,.,-7%,.,-10%,.,.
Cc1ccc(-c2cc(C(=O)NCc3ccccn3)c3ccccc3n2)cc1C,-4%,1.5µM*,-13%,13µM*,19%,23%
O=C(NC(=S)Nc1nc2c(s1)CCCC2)c1ccccc1,5.2µM*,3.4µM*,-6%,2µM*,4µM*,?
CN(C)c1ccc(N=Cc2nc(-c3ccccc3)oc2O)cc1,10%,?,-3%,-3%,?,29%
O=C(CNc1ccccc1)Nc1cccc2ccccc12,-6%,3%,.,.,7%,6%
COC(=O)CNC(=O)CNC(=O)c1nn(-c2ccc(OC)c(Cl)c2)c(=O)c2ccccc12,-1%,1%,3%,-11%,-8%,2%
O=C1/C(=C/c2ccc(Cl)cc2)NC(=S)N1Cc1cccnc1,-9%,-11%,.,.,-1%,0%
CN(C)Cc1ccccc1-c1cc(N(C)C)ncn1,.,.,-1%,-1%,.,.
COc1ccc(-c2nc(C#N)c(NC(C)C)o2)cc1,27%,13µM*,-3%,5%,?,?
COC(=O)c1ccccc1-c1ccc(/C=C2\C(=O)N(c3ccccc3)N=C2c2ccccc2)o1,0%,-8%,-4%,-3%,2%,1%
COC(=O)[C@H](Cc1ccccc1)NC(=O)c1cc(COc2c(F)cccc2F)on1,?,19µM*,.,.,?,?
CC1(C)CC(=O)N(c2ccc(Cl)cc2Cl)C(=O)C1,0%,-16%,.,.,0%,4%
CC(C)(C)c1csc(NC(=O)Cc2cccs2)n1,6%,15µM*,0%,-25%,0%,16%
O=C(Cc1c(Cl)cccc1Cl)OCc1ccccn1,23µM*,?,.,.,25%,25%
